The full list was thinned out, with hits kept by preference.
HTT ATP protect – protects HTT-Q103 PC12 cells, measured by ATP; AID 1471; Potency, µM (top dose mostly 56.4 µM), inactives show cytoprotection (ATP increase), hits mostly activators; PC12 HTT-Q103 induced, cytoprotection, ATP luminescence, 40 h; 0.14% of 230,000 active; note: % of control where 0% means no effect; nearly all actives have a fitted effect of over 45% in size
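PC12 cells stably carrying ecdysone-inducible Htt exon 1 (Q103)–GFP were induced with 100 nM tebufenozide (final) alongside library compounds in a dose series. Cytoprotection was scored as retained ATP by ATPlite luminescence.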
PINK1 expr mod – PINK1 expression modulation | PINK1 immunofluorescence, high-content cytometry, 24 h | 0.2% of 410,000 active | Potency, µM (titrated, usually from 76.6 µM), for the others: at the top dose activation (PINK1 increase), most hits filed as activators; active = well fitted activation curve with a large enough effect; inconclusive = small, poorly fitted or top-dose-only effect; cell line not stated here; note: % of control where 0% means no effect; nearly all actives have a fitted effect of over 65% in size
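A stable cell line was treated with compounds at 5 concentrations for 24 hours, with CCCP as control. PINK1 levels and mitochondrial localization were measured by immunofluorescence with mitochondrial, cell and nuclear markers after fixation, read by laser-scanning cytometry.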
Anesthetic bind – binds horse apoferritin like a general anesthetic. apoferritin/1-aminoanthracene competitive binding, fluorescence. P02791. 0.074% of 350,000 active. Potency, µM (series often up to 77.5 µM), for the others: at the highest dose activity change, negative = displacement, most hits filed as inhibitors; note: % is set by controls: 0 for no effect and ±100 for the full control effect; nearly all actives have a fitted effect of over 20% in size
Target sequence (P02791 2-175 limits assumed): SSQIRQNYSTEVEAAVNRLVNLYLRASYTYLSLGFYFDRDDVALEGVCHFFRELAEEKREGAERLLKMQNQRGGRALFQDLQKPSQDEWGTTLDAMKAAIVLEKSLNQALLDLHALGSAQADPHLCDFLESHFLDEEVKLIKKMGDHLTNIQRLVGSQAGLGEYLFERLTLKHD
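Concentration-response curves derived by four-parameter Hill fitting of normalized fluorescence, where compounds displaced 1-AMA from 10 uM horse apoferritin following a brief 10 min room-temperature incubation; propofol titration acted as positive control.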
Epigenetic derep – epigenetic control regulation, reporter derepression; 0.2% of 280,000 active; murine LDR cells, GFP reporter derepression, 30 h; AID 1865; Potency, µM (titrated, usually from 53.9 µM), for inactives: at the highest dose GFP activation, usual class: activators; note: % of control where 0% means no effect; nearly all actives have a fitted effect of over 60% in size
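Derepression of a silenced CMV-GFP reporter in murine LDR cells is scored by enumerating GFP-positive cells with a laser-scanning microplate cytometer after 30 hours of treatment at 37 C.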
PTAP TSG101 blk – blocks PTAP/TSG101 interaction to inhibit HIV-1 budding | Fluorescence polarization, FITC-PTAP peptide / Tsg101 binding | Potency, µM (top dose mostly 115 µM), inactives show at the top dose activity change, negative = inhibition, most hits filed as inhibitors | 340,000 tested, under 10 active | AID 493005; active = well fitted inhibition curve with a large enough effect in the main read-out, with a control signal flat, not every such curve was filed as active; inconclusive = small, poorly fitted or top-dose-only effect, or effect the other way, or a change in a side signal; inactive = no such curve, though single readings can be large or run the other way; note: % of control where 0% means no effect
Target sequence (Q99816 whole entry, looked up): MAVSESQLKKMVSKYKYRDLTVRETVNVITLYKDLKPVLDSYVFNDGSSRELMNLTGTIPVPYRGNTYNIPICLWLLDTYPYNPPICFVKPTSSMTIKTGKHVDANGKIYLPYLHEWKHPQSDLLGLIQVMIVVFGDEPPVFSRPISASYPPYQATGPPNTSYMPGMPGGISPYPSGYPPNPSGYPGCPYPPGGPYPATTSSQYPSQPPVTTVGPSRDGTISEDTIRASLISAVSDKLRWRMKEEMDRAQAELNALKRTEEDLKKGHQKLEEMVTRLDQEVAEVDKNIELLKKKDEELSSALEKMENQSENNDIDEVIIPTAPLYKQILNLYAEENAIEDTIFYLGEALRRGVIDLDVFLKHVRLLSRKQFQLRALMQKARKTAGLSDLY
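Fluorescence anisotropy tracks displacement of a FITC-tagged PTAP peptide (50 nM) from the Tsg101 binding domain (10 uM), following a 20 min room-temperature incubation at pH 7.5.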
HttQ103 aggreg – mutant huntingtin aggregation inhibition. PC12 HttQ103-GFP aggregates, Acumen cytometry, 40 h. Potency, µM (highest dose often 46.1 µM), inactives show at the highest dose activity change, negative = inhibition, usual class: inhibitors. 1.1% of 220,000 active; note: % is set by controls: 0 for no effect and ±100 for the full control effect; nearly all actives have a fitted effect of over 60% in size
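PC12 cells with ecdysone-inducible HTT exon1 Q103-GFP, induced by 100 nM tebufenozide, given compounds in a concentration series. GFP aggregates (1–25 um, 6 SD above background) counted in lysates by laser-scanning cytometry, 488 nm excitation.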
* marks the source's active call; other numbers are inactive results; ? = inconclusive; nt = no result shown; [ ] = another dose, or the depositor's remark. Unless noted, calls come from the whole dose curve; as a rule, active = well fitted curve in the direction sought with a large enough effect; inconclusive = small, poorly fitted or top-dose-only effect, or another doubt; inactive = no such curve, though single readings can be large; an effect the other way counts as inactive or inconclusive. Potency is the fitted concentration of half-maximal effect.

SMILES	HTT ATP protect	PINK1 expr mod	Anesthetic bind	Epigenetic derep	PTAP TSG101 blk	HttQ103 aggreg
CCN(Cc1ccncc1)Cc1ccc2c(c1)CN(C(=O)c1cccc(-n3nc(C)cc3C)c1)CCO2	nt	0%	nt	nt	nt	nt
CC1CCC(C(C)C)C(OC(=O)Cn2c(-c3ccccc3)[n+](C)c3ccccc32)C1 (centres undefined)	-49%[10 µM]	?	0%	-2%	-3%	11µM*
CCC(=O)N[C@@H]1c2ccccc2C2(CCN(Cc3cnc(N(C)C)s3)CC2)[C@H]1OC	nt	-1%	nt	nt	nt	nt
O=C(NCCN1Cc2ccccc2OC(c2ccccc2F)C1)c1ccco1 (centres undefined)	nt	-1%	nt	nt	nt	nt
O=C1/C(=C\c2cccc(O)c2O)SC(=S)N1Cc1ccccc1	nt	?	?	nt	2%	nt
CCC1C(=O)NCCN1Cc1ccc2c(c1)CN(Cc1cccn1-c1ccc(Cl)cn1)CCO2 (centres undefined)	nt	2%	nt	nt	nt	nt
CCOC(=O)c1cnc(-n2nc(C)cc2C)nc1NCCc1ccccc1	-70%	28%	?	2%	-1%	13µM*
Cc1ccc2nc3sc(C(=O)NCc4ccco4)c(N)c3cc2c1	-19%[10 µM]	?	-9%	16µM*	?	-31%
CC1(C)CC(=O)C(/C=N/c2ccccn2)=C(O)C1	-5%	6%[38.3 µM]	-16%	-4%	1%	22µM*
COc1cc(=O)n2c(c1C(=O)N(C)Cc1nonc1C)CCN(Cc1cccc(Cl)c1)CC2	nt	1%	nt	nt	nt	nt
Cc1nn(C)cc1CN1CCOc2ccc(C(C)(O)COc3ccccc3)cc2C1 (centres undefined)	nt	0%	nt	nt	nt	nt
COc1ccc(N(C(C)C(=O)N/N=C/c2cc(Br)c(C)o2)S(C)(=O)=O)cc1 (centres undefined)	0.89µM*	1%	-12%	2%	-10%	?
Nc1c(C(=O)Nc2ccccc2)sc2nc(-c3cccnc3)ccc12	-1%[10 µM]	nt	-12%	3.5µM*	nt	14%[9.22 µM]
COc1cccc(N(C(=O)CCl)C(C(=O)NCCc2ccccc2)c2cccs2)c1 (centres undefined)	-63%[10 µM]	-6%	-2%	-1%	-2%	22µM*
CO[C@@H]1COC(=O)[C@H](COCc2ccccc2)NC(=O)C/C=C\[C@@H](C)[C@H](OC)COC(=O)[C@H](COCc2ccccc2)NC(=O)C/C=C\[C@H]1C	20%[10 µM]	nt	3%[15.3 µM]	0%[10.1 µM]	nt	nt
Cc1ccc(-n2c(C)cc(C(=O)CSc3nncs3)c2C)cc1	-114%	0%[38.3 µM]	-14%	5%	-7%	10µM*
Cc1ccc(S(=O)(=O)NC(C)(C)CN2CCC(Cc3ccccc3)CC2)cc1	-5%[10 µM]	40µM*	0%	-1%	-3%	-6%[9.22 µM]
C/C=C(\C)C(=O)NCCN1Cc2ccccc2OC(c2ccccc2OC)C1 (centres undefined)	nt	-1%	nt	nt	nt	nt
Cc1cccc(CNC(=O)c2cnn(-c3nccc(-c4cc(C)sc4C)n3)c2C)n1	nt	7%	nt	nt	nt	nt
CC(CCc1ccc(O)cc1)N1CCOc2c(O)cc(-c3nc4ccccc4s3)cc2C1 (centres undefined)	nt	2%	nt	nt	nt	nt
O=C(CSc1ncccn1)NCC1Cc2cccc(-c3ncccn3)c2O1 (centres undefined)	nt	1%	nt	nt	nt	nt
Cc1ccc(OCC(=O)N2CC(C)OC(C)C2)c([N+](=O)[O-])n1 (centres undefined)	0.05µM*	4%	1%	0%	-1%	3%
Cc1ccc(OC(C)C(=O)Nc2nonc2-c2ccc(Br)cc2)cc1C (centres undefined)	nt	22µM*	-5%	-2%	nt	nt
Cc1ccc(-c2nnc(N3CCN(C(=O)Cn4c(=O)n(C)c5ccccc54)CC3)c3ccccc23)cc1	-6%	4%[38.3 µM]	-21%	-1%	-2%	?
Cc1cnc(C)c(-c2cc(F)cc3c2OC(CNC(=O)Cc2c(C)noc2C)C3)n1 (centres undefined)	nt	0%	nt	nt	nt	nt
SMILES	HTT ATP protect	PINK1 expr mod	Anesthetic bind	Epigenetic derep	PTAP TSG101 blk	HttQ103 aggreg
O=C(OCC(=O)N1CCc2ccccc21)c1cncc(Br)c1	2.2µM*	-1%	-2%	0%	-2%	?
Cc1ccc(OCC(=O)NNC(=S)NC(=O)C(C)(C)C)c(Br)c1	nt	3%	-10%	-1%	-8%	11µM*
Cc1ccc(-c2nnn(C(C)C(=O)N3c4ccccc4CCc4ccccc43)n2)cc1 (centres undefined)	2%[10 µM]	2%	4%	0%	0%	-27%
N[C@H](Cc1c[nH]c2ccccc12)C(=O)O	-111%	nt	-6%	-2%	nt	32µM*
Cc1ccc(-n2nnnc2SCn2nnc3ccccc3c2=O)c(C)c1	-69%	-1%[38.3 µM]	-10%	0%	-6%	8.9µM*
O=C(Nc1ccccc1)N1CCCC(c2nc(-c3ccc(F)cc3)no2)C1 (centres undefined)	-1%	0%	-22%	0%	1%	-17%
CC(=O)[C@]1(O)Cc2c(O)c3c(c(O)c2[C@@H](O[C@H]2C[C@H](N)[C@H](O)[C@H](C)O2)C1)C(=O)c1ccccc1C3=O	-97%	-1%	nt	?	?	0.63µM*
O=C(CN1CCCc2ccccc21)N/N=C/c1c(O)ccc2ccccc12	-55%[10 µM]	8%	7%	-1%	16%	10µM*
CCC1(C2CCN(Cc3ccc(C)s3)CC2)NC(=O)N(CC2COc3ccccc3O2)C1=O (centres undefined)	nt	-1%	nt	nt	nt	nt
Cc1ccc(-c2csc(N3CCC(NS(=O)(=O)c4ccc5c(c4)OCCO5)CC3)n2)cc1	?	-1%	5%	-1%	-6%	6.3µM*
CCCN1CNc2c(c(=O)[nH]c(=S)n2CCc2ccc(C)c(C)c2)C1	nt	1%	nt	nt	nt	nt
CCC1(C2CCN(C(=O)c3csc(C(C)=O)c3)CC2)NC(=O)N(CCc2scnc2C)C1=O (centres undefined)	nt	-1%	nt	nt	nt	nt
O=C(NNC1=C(C(=O)C(F)(F)F)CCC1)c1cccc(O)c1	11%[10 µM]	1%	-5%	3%	-6%	?
Cc1cccc(NC(=O)c2c(-c3ccccc3)noc2C)n1	2.2µM*	0%	-4%	0%	0%	-9%
N#C/C(=C\c1ccc(C(=O)O)cc1)c1nc2sc3c(c2c(=O)[nH]1)CCCC3	-7%[10 µM]	32µM*	-3%	1%	?	-9%[9.22 µM]
CC(=O)Nc1cc(C(C)C)c(O)c(C(C)C)c1	-1%	1%	-14%	0%	-12%	-3%
COc1ccc(C(=O)Nc2ccc(Cl)c(S(=O)(=O)Nc3ccccc3OC)c2)cc1	15%[10 µM]	2%	3%	-2%	-6%	?
O=C1C(=Cc2cccn2-c2ccc(O)cc2)C(=O)c2ccccc21	-12%	?	-7%	22µM*	?	8%
O=C(COc1ccc(S(=O)(=O)NC2CCCCC2)cc1)N1CCN(c2cccc(Cl)c2)CC1	-22%	-3%[38.3 µM]	14%	0%	-1%	16µM*
N#C/C(=C/c1ccc(N2CCOCC2)o1)c1ccc(Cl)cc1	?	13µM*	-24%	3.2µM*	19%	?
O=C(N/N=C/c1cc([N+](=O)[O-])ccc1O)c1c[nH]c2ccccc12	3%[10 µM]	35µM*	3%	3%	-2%	0%[9.22 µM]

Screens: PubChem, National Center for Advancing Translational Sciences (NCATS)
